# VACV mCherry inh: inhibitors of vaccinia virus infection (mCherry reporter signal) | 310,000 compounds, 0.63% hits | Potency, µM (titrated, usually from 36.5 µM), usual class: inhibitors | Vaccinia virus mCherry reporter infection, fluorescence; calls by dose curve; tested in A549 cells; further: nearly all actives have a fitted effect of over 35% in size
# Cycloheximide cs: affects cycloheximide protein synthesis inhibition readout, counter-screen. cell reporter, cycloheximide protein synthesis inhibition counterscreen. max response, %. 300,000 compounds, 12% hits; in the data active means max response mostly above about 13%, no sharp cut-off; inactive means mostly below about 14%; further: read at 38.3 µM for the half of the compounds with a filed dose
# LASV entry inh: blocks Lassa virus binding to or entry into cells. Lassa virus pseudotype entry inhibition, cell reporter. Potency, µM (series often up to 37.9 µM), actives largely listed as inhibitors. 300,000 compounds, 1.2% hits; calls by dose curve; tested in HEK293 cells; further: nearly all actives have a fitted effect of over 50% in size
# MARV entry inh: blocks Marburg virus binding to or entry into cells | Marburg virus pseudotyped entry inhibition, cell reporter | Potency, µM (titrated, usually from 37.8 µM), hits mostly inhibitors | 300,000 compounds, 1.8% hits; calls by dose curve; tested in HEK293 cells
# Shiga toxin inh: Shiga toxin inhibition; inhibition, % at 38.7 µM; AID 2315; Vero cells, Shiga toxin protein synthesis inhibition reporter; 290,000 compounds, 9.2% hits; in the data active means inhibition mostly above about 28%, no sharp cut-off; inactive means mostly below about 43%
# Vaccinia Venus: vaccinia inhibition (Venus reporter) | Vaccinia virus Venus reporter expression, fluorescence | Potency, µM (top dose mostly 36.5 µM), most hits filed as inhibitors | 330,000 compounds, 0.46% hits | AID 720580; calls by dose curve; tested in A549 cells; further: nearly all actives have a fitted effect of over 30% in size
# Numbers stand for hits; 0 = inactive; ? = inconclusive; - = no result given; + = active, no number. This is one part of a sample in which hits are shown more often than they occur.
SMILES,VACV mCherry inh,Cycloheximide cs,LASV entry inh,MARV entry inh,Shiga toxin inh,Vaccinia Venus
N#CCCn1cc(C(CC(=O)c2ccccc2)C(=O)O)c2ccccc21 (stereo not given),0,30,0,0,0,0
CNC(=S)N/N=C/c1cn(Cc2ccc(F)cc2)c2ccccc12,3.2µM,0,?,?,0,?
O=C(Nc1ccc2c(c1)OCO2)C1CCN(S(=O)(=O)c2cccs2)CC1,0,8.4,0,0,42,0
COc1ccccc1CNC(=O)Cn1ncc2c(=O)oc3ccc(C)cc3c21,0,-,0,0,-,0
CCOC(=O)C1=CNS(=O)(=O)NC1c1ccc(C[C@H](NC(=O)CNC(=O)CCc2ccccc2)C(N)=O)cc1 (stereo not given in full),0,-,-,-,-,0
Cc1cc(C)c2oc(-c3cccc(N)c3)nc2c1,-,52,-,-,106,-
Cc1cccc(N2CN=C3SCC(=O)N3C2)c1,-,0,-,-,0,-
COc1cccc(/C=N/NC(=O)CN2CC(c3ccccc3)CC2=O)c1O (stereo not given),?,33.6,?,?,40.2,?
Cc1ccccc1NC(=O)Cc1cccs1,-,0,-,-,0,-
Cc1cccn2c(=O)c3cc(C(=O)NCCc4ccc(S(N)(=O)=O)cc4)n(C)c3nc12,0,-,0,-,-,0
CCNC(=S)N/N=C/c1sc(N2CCCCC2)nc1-c1cccs1,0,30.0,0,0,+,0
Cc1ccc(OCc2nnc(NC(=O)c3ccco3)s2)cc1,-,0,0,0,0,0
Cc1cc2nc(CS(=O)(=O)c3ccccc3)cc(=O)n2[nH]1,0,0,0,?,0,0
COc1ccc(O)c(CN2CCC3(CCC(CNC(=O)C4CCCO4)O3)CC2)c1 (stereo not given),0,-,-,-,-,0
O=C(N/N=C/c1cc(Br)ccc1O)Nc1ccccc1,0,0,0,?,76.3,?
C/C(=N\OC(=O)NC(C)C)c1sc(-c2ccccc2)nc1C,0,26,?,?,0,0
Cc1ccccc1OCCn1cc(/C=C(\C#N)C(=O)NCc2ccco2)c2ccccc21,0,0,0,?,0,0
Cc1ccccc1NC(=O)c1ccc2ccccc2c1,0,30,?,0,92,0
Cc1nn(CC(=O)NC2CC2)c(=O)c2cc3cc(F)ccc3n12,0,-,-,0,-,0
CC(=O)Nc1ccc(/C=N/Nc2nncc3ccccc23)cc1,0,49.9,0,?,83.3,?
CN1CCN(C(=S)Nc2cc([N+](=O)[O-])ccc2Cl)CC1,0,11,0,0,0,0
COc1ccc(-c2nnc(C(C)Nc3cccc(C(=O)NC4CC4)c3)o2)cc1 (stereo not given),0,-,0,0,-,0
CCN1C(=O)/C(=C2/C=Cc3ccccc3N2C)OC1=S,0,37,0,?,0,0
O=C(CCc1ccc(S(=O)(=O)NCCc2ccccc2)cc1)Nc1ccc2c(c1)OCO2,-,0,0,0,0,-
CC(C)CCNc1nc2c(-c3ccccc3)nnn2c2ccccc12,0,-,0,0,-,0
SMILES,VACV mCherry inh,Cycloheximide cs,LASV entry inh,MARV entry inh,Shiga toxin inh,Vaccinia Venus
O=C(OCCN1CCCCC1)c1ccc(O)cc1,-,22.7,0,0,0,-
COc1ccc(-c2noc(CN(C(=O)c3ccc4c(c3)OCO4)C(C)C)n2)cc1OC,0,-,?,0,-,0
Fc1c(F)c(F)c(N/N=C/c2c[nH]c3ccccc23)c(F)c1F,?,16,0,?,0,?
COc1ccc(NC(=O)CC2CC3CCC2C3)cc1S(=O)(=O)N1CCOCC1 (stereo not given),0,-,?,0,-,0
CN(C)S(=O)(=O)c1ccc(N2CCCC2)c(C(=O)Nc2nc3ccc(F)cc3s2)c1,0,13.9,0,?,36.5,0
Cc1cc(C)nc(NC(=O)/C=C/c2ccc3c(c2)OCO3)c1,0,52,?,?,66,0
COc1ccc(NC(=O)/C=C/c2ccccc2[N+](=O)[O-])c(OC)c1,0,0,0,0,0,0
Cc1csc(NC(=O)c2cnccn2)n1,-,45,0,0,0,-
CCc1nnc(NC(=O)c2c(C)nn(-c3ccccc3)c2Cl)s1,-,42,0,0,0,-
COc1ccc(CNC(=O)Cn2c(=O)oc3cc(S(=O)(=O)N4CCCCCC4)ccc32)cc1,0,-,?,-,-,0
CCCn1c(C(C)Nc2nc(-c3cc(Cl)c(N)c(Cl)c3)cs2)nc2cc(Cl)c(N3CCCCC3)cc21 (stereo not given),?,0,-,-,0,0
Cn1ncc(Cl)c1C(=O)Nc1cccc(Cl)c1,-,0,?,0,0,-
COc1ccc(OCc2cc(C(=O)N(C)Cc3cc(C4CC4)n[nH]3)no2)c(Cl)c1,-,40,-,-,138,-
COc1ccc(OCc2cc(C(=O)NCCN3CCCC(O)C3)no2)c(Cl)c1 (stereo not given),0,0,0,0,0,0

# High-throughput results as filed in PubChem.
